Measured values: PubChem BioAssay

Assay: binders of probe aFGF2 on microarray, primary screen, stem cell growth factor project, biochemical, small-molecule microarray, fluorescence 635/667 (AID 1067);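 further: measures binding of biotinylated aFGF2 protein to printed compounds on slides; z-score merges feature fluorescence and signal-to-noise across triplicate slides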
Conditions: higher = more signal

Structure (SMILES) | composite z-score
Cc1ccc(S[C@]2(C(=O)NCc3ccccc3)CC(=O)N(Cc3ccccc3)[C@@H]2c2ccc(CO)cc2)cc1 | -0.0165
C=C(C(=O)CC[C@H](OC(C)=O)c1ccc(OCCO)cc1)C(C)C | -0.134
Cc1ccc(S[C@]2(C(=O)NCC(C)C)CC(=O)N(Cc3ccccc3)[C@@H]2c2ccc(CO)cc2I)cc1 | 0.0664
O=C1N(CCS(=O)(=O)c2ccccc2)c2ccccc2C[C@@]12COC(c1ccc(OCCCO)cc1)=N2 | 0.0887
CCOC(=O)C[C@H]1[C@H](OC(=O)c2ccc(-c3ccccc3)cc2)[C@@H](NC(=O)Cc2ccc(OC)cc2)c2cc(OCCCO)ccc2N1C(=O)c1ccc2ccccc2n1 | 0.0176
C=CCNC(=O)[C@@H]1[C@H]2C(=O)O[C@H](c3ccccc3)[C@H](c3ccccc3)N2[C@H](c2ccc(OCCO)cc2)[C@@]12C(=O)Nc1ccccc12 | -0.116
COCCOC(=O)N1C(=O)[C@@]2(c3cc(C#CCNC(N)=O)ccc31)[C@H](c1ccccc1OCCO)N1[C@H](c3ccccc3)[C@H](c3ccccc3)OC(=O)[C@H]1[C@@H]2C(N)=O | -0.171
COC(=O)[C@@]1(Cc2ccc(F)cc2)[C@H]2c3cc(C(=O)N4CCCC4)n(Cc4cccc5ccccc45)c3C[C@H]2CN1C(=O)c1ccccc1 | 0.148
CC(C)CNC(=O)[C@@]1(c2ccc([N+](=O)[O-])cc2)CC(=O)N(CC23CC4CC(CC(C4)C2)C3)[C@@H]1c1ccc(CO)cc1 | 0.0201
CC1=C2[C@@H](CCc3ccccc3)OB(O)C[C@@H]2n2c(=O)n(-c3ccccc3)c(=O)n2C1 | -0.132
CCOC(=O)C[C@H]1[C@H](OC(=O)Cc2ccc3c(c2)OCO3)[C@@H](NC(=O)C2CCCCC2)c2cc(OCCCO)ccc2N1C(=O)Cc1ccc(OC)cc1 | -0.048
O=C(CS)NCCCCCCNC(=O)[C@H]1C[C@H]2C(=O)NCC(=O)N2[C@H]1c1ccc(O)cc1 | -0.137
C[N+](C)(C)CCCCCCNC(=O)[C@H]1C[C@H]2C(=O)N3CCC[C@H]3C(=O)N2[C@H]1c1ccc(O)cc1 | -0.116
C[C@H]1NC(=O)[C@H](Cc2ccccc2)NC(=O)[C@@]23C(=O)N[C@@H](Cc4ccccc4)C2[C@H](C)[C@@]2(C)O[C@H]2C3/C=C/C/C=C\CNC1=O (stereo partly specified) | -0.0878
CS(=O)(=O)CCOC(=O)C1=CC(c2ccc(CO)cc2)=CC(C2CC2)N(Cc2cc3c(cc2Br)OCO3)C=C1C(=O)OCCS(C)(=O)=O (stereo unspecified) | -0.0266
[N-]=[N+]=NCc1ccccc1C[C@@]1(C(=O)N2CCOCC2)N=C(c2ccc(OCCCO)cc2)O[C@@H]1c1ccccc1CN=[N+]=[N-] | 0.266
CN1C=C(C(=O)OCCS(C)(=O)=O)C(C(=O)OCCS(C)(=O)=O)=CC(CCCO)=CC1C1CC1 (stereo unspecified) | -0.128
C=CCOC(=O)[C@H]1[C@@H]2C(=O)O[C@@H](c3ccccc3)[C@@H](c3ccccc3)N2[C@@H](c2ccc(OCCOC(=O)[C@@H]3C[C@@H]4C(=O)NCC(=O)N4[C@@H]3c3ccc(O)cc3)cc2)[C@]12C(=O)Nc1ccccc12 | -0.0296

Structure (SMILES) | composite z-score
O=C1C=CC(=O)[C@@H]2CC(COc3ccccc3)=C3[C@@H](CCc4ccccc4)OB(O)C[C@@H]3[C@H]12 | -0.132
CCOC(=O)C1=C[C@@H](C(C)C)N(S(=O)(=O)c2ccc(C)cc2)[C@H]1c1ccc(C(C)C)cc1 | -0.0647
CCOC(=O)C[C@H]1[C@H](OC(=O)c2ccc(-c3ccccc3)cc2)[C@@H](NC(=O)c2ccc3ccccc3c2)c2cc(OCCCO)ccc2N1C(=O)Cc1ccc(OC)cc1 | 0.0325
CCOC(=O)C[C@H]1[C@H](OC(=O)c2ccccc2-c2ccccc2)[C@@H](NC(=O)c2ccc3ccccc3c2)c2cc(OCCCO)ccc2N1C(=O)c1ccc2ccccc2n1 | -0.08
COCCOC(=O)N1C(=O)[C@@]2(c3cc(C#CC4=CCCCC4)ccc31)[C@H](C(=O)NC[C@H](O)c1ccccc1)[C@H]1C(=O)O[C@H](c3ccccc3)[C@H](c3ccccc3)N1[C@@H]2c1ccc(O)cc1 | -0.105
C=C(COC)C(=O)CC[C@H](OC(C)=O)c1cccc(OCCO)c1 | -0.0767
N[C@@H](Cc1ccccc1)Cn1cc(-c2ccccc2)nn1 | -0.0613
O=C1O[C@@H](c2ccccc2)[C@@H](c2ccccc2)N2[C@@H](c3ccc(OCCO)cc3)[C@]3(C(=O)Nc4ccc(C#CC5=CCCCC5)cc43)[C@@H](C(=O)O)[C@H]12 | -0.0158
COCCOC(=O)N1C(=O)[C@@]2(c3cc(C#CCC(C(=O)OC)C(=O)OC)ccc31)[C@H](C(=O)N1CCCCCCC1)[C@H]1C(=O)O[C@H](c3ccccc3)[C@H](c3ccccc3)N1[C@@H]2c1ccc(OCCO)cc1 | 0.755
CCCCC=C[C@@H](NC(=O)c1ccco1)c1ccccc1 | 0.0603
C=CCC(OC(C)=O)[C@@H]1[C@@H](N(Cc2cccc3ccccc23)C(=O)c2cccc3ccccc23)c2cc(OCCCO)ccc2N1C(=O)c1ccc2ccccc2n1 (stereo partly specified) | 0.0083
COc1ccc([Si](C)(C)[C@H]2[C@H](CCn3cc(CCO)nn3)O[C@@]3(C(=O)N(Cc4ccc(N5CCOC5=O)cc4)c4ccccc43)[C@@H]2C)cc1 | -0.0158
CC(=O)Nc1cc(Br)ccc1C(=O)O | 0.0308
CN1CCC(CCCO)=CC1c1ccc(CN2CCCC2)cc1 (stereo unspecified) | 0.0626
COCCOC(=O)N1C(=O)[C@@]2(c3ccccc31)[C@H](C(=O)Nc1nc3ccccc3s1)[C@H]1C(=O)O[C@H](c3ccccc3)[C@H](c3ccccc3)N1[C@@H]2c1ccc(OCCO)cc1 | -0.0426
COC(=O)c1ccc(C(O)C2C=CC3C(=O)N(C)C(=O)C3N2NC(=O)OC(C)(C)C)o1 (stereo unspecified) | 0.0942
O=C1OCCC=C[C@H]2OC34C=CCN(Cc5ccccc5)C(=O)[C@H]3N(CCCCCCO)C(=O)[C@@H]4C12 (stereo partly specified) | -0.196
CC(C)N1C(=O)c2ccccc2[C@@H](C(=O)NCCCN(C)C)[C@@H]1c1ccc(CO)cc1 | -0.0502
